Source: PubChem BioAssay
Kir21 block: inhibitors of mouse Kir2.1 inward-rectifier potassium channel; P35561; HEK293-Kir2.1, FluxOR thallium flux fluorescence; active compounds read low; B-score at 10 µM; 310,000 tested, 0.85% active;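 active means fluorescence ratio B-score at or below minus 3 SD of library scores, with starting-brightness B-score within 2 SD, cut at about -4.2 in these data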;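 further: channel flux triggered by added potassium and thallium sulfate stimulus; B-score of peak minus minimum fluorescence over baseline after thallium stimulus; more negative B-score means stronger Kir2.1 block with less thallium influx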
Rce1 inhib: yeast Ras-converting enzyme inhibition; Q03530; yeast membranes, quenched prenylated peptide cleavage fluorescence; calls only; 290,000 tested, 0.27% active;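 active means fall in fluorescence gain of 50% or more versus controls, with final raw signal at or below 3038400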
Target sequence (Q03530 whole entry, looked up): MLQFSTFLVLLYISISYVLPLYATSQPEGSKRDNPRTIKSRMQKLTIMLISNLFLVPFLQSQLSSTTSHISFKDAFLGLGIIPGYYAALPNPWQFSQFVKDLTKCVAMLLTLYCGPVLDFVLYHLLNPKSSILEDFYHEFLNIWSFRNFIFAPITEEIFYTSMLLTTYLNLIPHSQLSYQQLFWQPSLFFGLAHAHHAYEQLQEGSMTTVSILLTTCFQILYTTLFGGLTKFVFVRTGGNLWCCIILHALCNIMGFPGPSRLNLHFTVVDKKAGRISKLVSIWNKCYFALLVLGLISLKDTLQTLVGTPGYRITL
DNA FID counter: counter-screen for HCV NS3 helicase inhibitors: DNA intercalator displacement | DNA fluorescent intercalator displacement, fluorescence | inhibition, % at 7.9 µM | 290,000 tested, 0.17% active | AID 1845; in the data active means inhibition above about 37%;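 further: higher means more ethidium bromide displaced from hairpin DNA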
PfM18AAP inh: PfM18AAP enzyme inhibition; recombinant PfM18AAP, H-Glu-NHMec fluorogenic cleavage; AID 1822; 290,000 tested, 1.2% active; inhibition, % at 7.35 µM;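 active means inhibition above the campaign mean inhibition over all tested compounds plus 3 SD, cut at about 28% in these data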
hERG inh: hERG (human) inhibition as Kir2.1 counter-screen; shares compounds with Kir21 block; hERG-expressing cells, thallium flux; inhibition, % at 10 µM; 320 tested, 20% active;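 further: host cells are CHO cells stably expressing hERG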
KCNK9 inh: human KCNK9 off-target activity of Kir2.1 blockers. shares compounds with Kir21 block. KCNK9-expressing cells, ion flux inhibition. inhibition, % at 10 µM. 320 tested, 5% active
Kir21 ephys inh: mouse Kir2.1 inward rectifier channel inhibition; shares compounds with Kir21 block; Kir2.1 cells, automated patch-clamp current inhibition; inhibition, % at 25 µM; 320 tested, 71% active
Large screens that a line does not name were inactive (follow-up assays come after a bar, where shown). Most compounds without a hit are left out; they make up all but 2.3% or so of the library. Unless noted, how the calls were made is not given here.

COc1ccc(C(=O)Nc2ccnn2C2CCN(C(=O)c3cc(C)on3)CC2)cc1	none (no result: Rce1 inhib)
COc1ccc(CCNc2nc(-c3ccc(O)cc3)cs2)cc1OC	Kir21 block -4.6
CCCCN(CCCC)CCNC(=O)CN1C(=O)COc2ccc(S(=O)(=O)N3CCC(C)CC3)cc21	none
COc1ccc(C(=O)CN2Cc3ccccc3C2=N)cc1	Kir21 block -10.7 | hERG inh 65.0% | KCNK9 inh inactive | Kir21 ephys inh inactive
CCc1ccc(-c2cc(C(=O)O)c3ccccc3n2)s1	none
O=[N+]([O-])c1cc([N+](=O)[O-])c(Oc2cncc(Cl)c2)cc1NC1CCCCCCC1	none
CCC(=O)Nc1ccc(C(=O)NNC(=O)C2CCCCC2)cc1	none
CSc1ccc(S(=O)(=O)NC(C)c2ccccc2)cc1 (configuration not stated)	Kir21 block -7.26 | hERG inh inactive | KCNK9 inh inactive | Kir21 ephys inh 63.1%
COc1ccc(C(=O)C[n+]2cc(-c3ccc(OC)cc3)n3c2CCCC3)cc1	none
Cc1csc(SCC(=O)NCCc2ccc(Cl)cc2)n1	none
NS(=O)(=O)c1ccc(N/N=C/c2cn(-c3ccccc3)nc2-c2cccs2)cc1	Rce1 inhib active
COc1cccc(NC(=S)Nc2ccc(F)cc2)c1	none
O=S(=O)(NCc1csc(-c2cccnc2)n1)c1ccc(Br)cc1	Kir21 block -7.7
CCOc1ccc(CN2CCC(Cc3ccccc3)CC2)cc1	Kir21 block -5.8 | hERG inh 68% | KCNK9 inh inactive | Kir21 ephys inh 49%
COc1ccc(C(CCNC(C)c2ccccc2)C(C)C)cc1 (configuration not stated)	Kir21 block -11 | hERG inh inactive | KCNK9 inh inactive | Kir21 ephys inh 2.7%
COC(C(=O)N1CCC(CCC(=O)Nc2ccccc2)CC1)c1ccccc1 (configuration not stated)	none
O=C(CCn1cccn1)Nc1ccc2c(c1)OCCO2	none
C#CCN(C)Cc1ccccc1	none
O=C(Nc1ccccc1C(=O)N1CCOCC1)c1ccc(Br)cc1	none
COc1ccc(N2CCN(C(=O)c3cc(-c4cccs4)nc4ccccc34)CC2)cc1	Rce1 inhib active
O=[N+]([O-])c1cc(C(F)(F)F)ccc1Sc1nccn1Cc1ccccc1	Kir21 block -8.54 | hERG inh inactive | KCNK9 inh inactive | Kir21 ephys inh 7.0%
COCCCN1C(=O)N(c2ccccc2)C(=O)C1CC(=O)Nc1ccc(F)cc1 (configuration not stated)	none
C/C=C/c1ccc(OCCCCN(C)Cc2ccccc2)c(OC)c1	Kir21 block -9.9 | hERG inh 62% | KCNK9 inh inactive | Kir21 ephys inh 46%
C=CCn1c(SCc2csc(-c3ccc(C)cc3)n2)nnc1-c1ccccc1OC	Kir21 block -7.7
Cc1ccc(C2(c3noc(CN4CCC(c5ccncc5)CC4)n3)CCCC2)cc1	none (no result: Rce1 inhib)
O=C(NNS(=O)(=O)c1ccc(Cl)cc1)c1cccc(S(=O)(=O)N2CCOCC2)c1	none
COc1ccc(C(=O)C2CCN(C(=O)c3ccc(F)cc3)CC2)cc1	none
CC(NS(=O)(=O)c1ccc(Br)s1)c1ccccc1 (configuration not stated)	Kir21 block -7.42 | hERG inh inactive | KCNK9 inh inactive | Kir21 ephys inh 43.7%
Cc1cc(C(C)(C)C)cc(C)c1Cn1c2[n+](c3ccc(C(F)(F)F)cc31)CCCCC2	Kir21 block -7.2
COc1ccc(CCC(C)NCc2cccc(Br)c2)cc1 (configuration not stated)	Kir21 block -11.3 | hERG inh inactive | KCNK9 inh inactive | Kir21 ephys inh 53.5%
O=C(c1cc2c(ccc3ccccc32)oc1=O)N1CCCC1	none
O=S(=O)(c1ccccc1F)N1CCCc2ccccc21	Kir21 block -6.1 | hERG inh inactive | KCNK9 inh inactive | Kir21 ephys inh 32%
O=C(CN(c1ccccc1Cl)S(=O)(=O)c1ccccc1)NCc1ccccc1	none
COc1cc(CNCc2ccco2)ccc1OCc1ccccc1	none
COc1cc(C2(c3ccc(O)c(OC)c3)C(=O)N(C)c3ccc(C)cc32)ccc1O	none (no result: DNA FID counter, PfM18AAP inh)
Cc1cccc(-n2ncc3c2CCCC3NC(=O)CCCN2CCCCC2=O)c1C (configuration not stated)	none (no result: Rce1 inhib)
COc1ccc(Nc2ncnc3ccc(C)cc23)cc1	Kir21 block -6
O=C1CC(N2CCCCCC2)C(=O)N1c1ccc2c(c1)OCO2 (configuration not stated)	none
CCCCc1cc(=O)oc2c(C)c(OCC(=O)N3C[C@H]4C[C@@H](C3)c3cccc(=O)n3C4)ccc12	none
COc1ccc2ccccc2c1CNCc1ccc(C)cc1	Kir21 block -9.11 | hERG inh inactive | KCNK9 inh inactive | Kir21 ephys inh 40.7%
COc1ccccc1-[n+]1c(C)cc(/C=C2\Sc3ccccc3N2C)cc1C	PfM18AAP inh 48
COc1cccc(N(C(=O)c2snc(C(N)=O)c2N)C(C(=O)NCC2CCCO2)c2ccc3ncccc3c2)c1 (configuration not stated)	none
Cc1ccc(COC(=O)NCc2cccnc2)cc1	none
CCOC(=O)C1CCN(Cc2c(O)ccc3ccccc23)CC1	Kir21 block -7.63 | hERG inh inactive | KCNK9 inh inactive | Kir21 ephys inh 4.0%
Cc1ccc(S(=O)(=O)NC(C)c2ccccc2)cc1[N+](=O)[O-] (configuration not stated)	Kir21 block -7.99 | hERG inh inactive | KCNK9 inh inactive | Kir21 ephys inh 29.9%
CCOc1ccc(-c2c(C(=O)N/N=C/c3c[nH]c4ccccc34)nnn2-c2nonc2N)cc1	none
CN(C)c1ccc(C(=O)c2ccc(O)cc2O)cc1	none | hERG inh inactive | KCNK9 inh inactive | Kir21 ephys inh inactive
O=C(CCCCCn1nnc2ccccc2c1=O)Nc1ccccc1Cl	none
CNC(=O)c1sccc1SCc1c(Cl)cccc1Cl	Kir21 block -9.4 | hERG inh inactive | KCNK9 inh inactive | Kir21 ephys inh 43%
Cc1ccc(NC(=O)COc2ccccc2CNC(C)(C)CC(C)(C)C)cc1	Kir21 block -6.3 | hERG inh 50% | KCNK9 inh 37% | Kir21 ephys inh inactive
CCN1C(=O)[C@H]2[C@@H](c3ccc(-c4ccccc4)cc3)N3CCC[C@@]3(C(=O)OC)[C@H]2C1=O	none (no result: DNA FID counter, PfM18AAP inh)
CCCCOC(=O)C[N+](C)(C)CCOC1CC2CCC1(C)C2(C)C (configuration not stated)	none
O=S(=O)(NCc1csc(-c2cccs2)n1)c1ccc(Cl)cc1	Kir21 block -11 | hERG inh inactive | KCNK9 inh inactive | Kir21 ephys inh 22%
